From PubChem
DAT uptake mod = changed human dopamine transporter uptake under cocaine IC80 | Q01959 | LLC-PK1 hDAT cells, [14C]-dopamine uptake with cocaine IC80; actives deviate in either direction | B-score at 10 µM | 110,000 compounds, 1.3% hits;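 active = Z score or B-score, a plate-position-corrected score, falls beyond the plate's 99.7% confidence bounds, in either direction; inactive = both scores lie inside the 99.7% bounds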;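 note: scored against the spread of the other compound wells on the same plate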
PostGolgi yeast = growth inhibition of a yeast mutant, post-Golgi transport screen | post-Golgi transport phenotypic cell assay | inhibition, % at 10 µM | 98,000 compounds, 0.9% hits | AID 739;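 note: yeast cells grown in 1536-well plates; yeast grown about 18 h at 30C before absorbance read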
PostGolgi ctrl = yeast control strain growth, post-Golgi counter-screen. 98,000 compounds, 5% hits. efflux-deficient yeast background strain, growth absorbance A615, 16 h. inhibition, % at 10 µM
Cav3 T inh = blocks human Cav3.2 T-type calcium channel; Cav3.2-expressing cells, Fluo-4 calcium fluorescence FDSS; stronger effect = lower value; B-score at 10 µM; 100,000 compounds, 4% hits;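 active = single-dose well whose peak fluorescence ratio is a statistical outlier from its plate by either plate-standardised score or position-corrected B-score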
PLAP activator = activates human placental alkaline phosphatase; P05187; purified PLAP enzyme, luminescent substrate read-out; stronger effect = higher value; activation fold at 20 µM; 96,000 compounds, 1.2% hits; in the data active = activation fold above about 2
An asterisk follows results filed as active; nt = no result shown. In the library only some 9.6% were active in any assay of this set; here they are far more common. Cut-off read from the data, not from the text of the source, unless noted: active = inhibition above about 30%; inactive = the rest.

SMILES | DAT uptake mod | PostGolgi yeast | PostGolgi ctrl | Cav3 T inh | PLAP activator
CCC(C)N1C(=O)NC(=O)C2(Cc3c(ccc4ccccc34)N(C)C2)C1=O (centres undefined) | -1.1 | 3 | 33* | -3.3 | 1.1
N[C@@H](Cc1c[nH]c2ccccc12)c1nnc(SCc2ccc(Cl)cc2)o1 | -8.5* | 47* | -1 | nt | 1.8
COc1ccc2c(c1)CC1(CN2C)C(=O)NC(=O)N(CCc2ccccc2)C1=O (centres undefined) | -0.14 | 1 | -12 | -0.25 | 1.5
O=C1CC(C(=O)N2CCC3(CC2)OCCO3)CN1CCc1ccccc1 (centres undefined) | 0.24 | -4 | 32* | 0.29 | 1.2
O=c1c2ccccc2nc(-c2ccc(-c3ccccc3)cc2)n1-c1ccncc1 | 0.0075 | 100* | 86* | -0.97 | 1
COC(=O)C1=C(c2ccc(S(C)(=O)=O)cc2)C[C@@H]2CC[C@H]1N2C(=O)NCCNC(C)=O | -0.2 | nt | nt | 0.0046 | nt
C/C=C1\CN2[C@H]3C[C@@]45c6ccccc6N(C)[C@H]4[C@@H]2CC1C3[C@H]5O (some centres undefined) | 0.069 | nt | nt | -4.6* | nt
CCOC(=O)c1cc(C)n(CCc2cnc[nH]2)c1C | -0.55 | 3 | -2 | -0.66 | 2.4*
CC(C)(C)C(O)C(Oc1ccc(Cl)cc1)n1cncn1 (centres undefined) | -0.57 | 104* | 98* | nt | 1.1
CCC(=NCCc1c[nH]c2ccccc12)c1c(O)n(C)c(=O)n(C)c1=O | -0.2 | -5 | 19 | -2.6 | 1.7
Cc1ccccc1C1=NCC(=O)N(CC(=O)NCc2ccco2)c2sc3c(c21)CCCC3 | 0.9 | 5 | 10 | -7.2* | 1.5
CC(C)OCCCNC(=O)c1c(N)n(CC2CCCO2)c2nc3ccccc3nc12 (centres undefined) | -0.16 | 6 | 14 | -4.5* | 1.7
CN1C(=O)C(=Cc2ccc(N3CCCCC3)o2)C(=O)N(C)C1=S | -1.3 | 4 | 8 | -6.7* | 0.7
O=C(NC1CC2CCC(C1)N2Cc1nnnn1Cc1ccco1)NC12CC3CC(CC(C3)C1)C2 (centres undefined) | 0.017 | -4 | 10 | -1.2 | 6.3
COc1ccccc1N1CCN(Cc2ccccc2F)CC1 | 0.34 | 36* | -1 | 1.1 | 1.3
Cc1ccc(C2=NCC(=O)N(CC(=O)N3CCCCC3)c3sc(C)c(C)c32)cc1 | 0.75 | -2 | -3 | -1.7 | 1.3
N[C@@H](Cc1c[nH]c2ccccc12)c1nnc(SCc2ccccc2)o1 | 3.2 | 11 | 9 | -0.93 | 1
Oc1ccc(C2=CCNCC2)cc1O | 0.41 | nt | nt | 0.058 | nt
CC(C)CCn1c(=O)c(C(=O)Nc2ccccc2S(N)(=O)=O)c(O)c2ccccc21 | 1.6 | 4 | 22 | -5.4* | 1.6
CCCCn1c(=O)c(C(=O)Nc2cnccn2)c(O)c2ccccc21 | 0.054 | 7 | 26 | -2.6* | 1.6
CCn1c(O)c(C=Nc2ccc(N3CCOCC3)c(Br)c2)c(=O)n(CC)c1=S | nt | 1 | 37* | nt | 1.2
Clc1cc(I)cc(Cl)c1NC1=NCCN1 | -0.47 | nt | nt | -0.23 | nt
CCOP(=O)(OCC)C(NC(=O)C(C)C)C(Cl)(Cl)Cl (centres undefined) | -0.78 | -11 | 5 | 0.2 | 0.9
Nc1c(C(=O)OC2CCCCC2)c2nc3ccccc3nc2n1CC1CCCO1 (centres undefined) | 3.4* | 7 | 23 | nt | 1.2
Cc1ccc(N2CCN(CCc3ccccc3)CC2)cc1 | 1.3 | 7 | 43* | 1.8 | 1
SMILES | DAT uptake mod | PostGolgi yeast | PostGolgi ctrl | Cav3 T inh | PLAP activator
COc1cccc(CN2CCN(C(=O)COc3ccc4ccccc4c3)CC2)c1 | 2.4* | 6 | 20 | nt | 1.6
O=C(C1CC(=O)N(C2CCCCC2)C1)N1CCC2(CC1)OCCO2 (centres undefined) | nt | 21 | 4 | nt | 1.2
CC12CN3CCN(C1)CC(C)(C3)C2=NO | -0.47 | 4 | 3 | -0.21 | 0.9
CCn1c(O)c(C=Nc2ccc(N3CCOCC3)cc2)c(=O)n(CC)c1=S | 0.042 | 1 | 7 | -4.5* | 1.1
CN1C(=O)/C(=C/c2cccn2-c2ccc3ccccc3c2)C(=O)NC1=S | 0.036 | 98* | 4 | 0.39 | 0.9
CCCCn1c(=O)c(C(=O)Nc2nc3ccccc3[nH]2)c(O)c2ccccc21 | nt | nt | nt | nt | 0.9
c1ccc(-c2nnc(C3CC(c4cccnc4)=NO3)o2)cc1 (centres undefined) | 1.3 | nt | nt | -1.4 | nt
CCN1/C(=C\C=C\C2=[N+](CC)c3ccccc3C2(C)C)C(C)(C)c2ccccc21 | nt | 99* | 96* | nt | 0.4
COC/C=C1\CN2C3C[C@@H]1[C@H]1COC4=Nc5cc(OC)c(OC)c(OC)c5[C@@]43C[C@@H]12 | -0.55 | nt | nt | 0.68 | nt
